# This is a sample that favours compounds with a hit; in the whole collection about 2.8% have one here.
# PolyA inhibitor = polyadenylation inhibitors in yeast reporter cells, primary screen, luminescence, S. cerevisiae; S. cerevisiae SKY197-pL101 polyadenylation reporter, beta-gal luminescence; efflux-impaired pdr1/pdr3 knockout yeast; score 100 = 6 SD above DMSO; activity score, % at 12 µM; 300,000 tested, 0.02% active; AID 1875, 2009;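 active = lowest replicate activity score at least 50, where 100 means six control SD above control mean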;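 note: yeast exposed to compound for 9 h at 30 °C; higher score means more reporter readthrough which indicates perturbed polyadenylation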
# HIF act = HIF pathway transcriptional activators, primary screen, cell-based, U2OS HRE-luciferase, luminescence. U2OS HRE-luciferase reporter; normalized: DMSO 0%, desferrioxamine 100%. AID 1910, 2009. 300,000 tested, 0.32% active. activation, % at 7.5 µM (by protocol);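 active = mean activation of at least 10% of the iron chelator positive control signal, with at least half of replicates also reaching 10%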
# p-CIP stab down = p/CIP-EGFP fusion destabilizers, primary screen, fluorescence, F442A cells | AID 1984, 2009 | 290,000 tested, 0.01% active | Q05BA5 | 16 h | decrease of EGFP signal, % at 10 µM;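 active = EGFP signal decrease of at least 30% at 10 µM or well 3 SD below plate mean, unless failing retest; inactive = the rest, including hits failing retest or dose response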
# Platelet DG rel = inhibitors of platelet dense granule secretion, primary screen, cell-based, MLPCN, human platelets | human platelet-rich plasma, SFLLRN dense granule ATP release, luminescence | inhibition, %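 (compounds screened at 7.5 µM in platelet-rich plasma)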 | AID 1663, 2009 | 300,000 tested, 0.22% active;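 active = mean replicate score, as percent of positive control, at or above 50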
# AHR act = AHR activators, primary screen, cell-based, luminescence, luciferase reporter, human; activation, % at 5 µM; AHR-responsive luciferase reporter cells; 320,000 tested, 2.5% active; AID 2796, 2010; Aryl hydrocarbon receptor (Homo sapiens), P35869; in the data active = activation above about 47%;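 note: 0% = vehicle wells and 100% = reference agonist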
# Target sequence (P35869 whole entry, looked up): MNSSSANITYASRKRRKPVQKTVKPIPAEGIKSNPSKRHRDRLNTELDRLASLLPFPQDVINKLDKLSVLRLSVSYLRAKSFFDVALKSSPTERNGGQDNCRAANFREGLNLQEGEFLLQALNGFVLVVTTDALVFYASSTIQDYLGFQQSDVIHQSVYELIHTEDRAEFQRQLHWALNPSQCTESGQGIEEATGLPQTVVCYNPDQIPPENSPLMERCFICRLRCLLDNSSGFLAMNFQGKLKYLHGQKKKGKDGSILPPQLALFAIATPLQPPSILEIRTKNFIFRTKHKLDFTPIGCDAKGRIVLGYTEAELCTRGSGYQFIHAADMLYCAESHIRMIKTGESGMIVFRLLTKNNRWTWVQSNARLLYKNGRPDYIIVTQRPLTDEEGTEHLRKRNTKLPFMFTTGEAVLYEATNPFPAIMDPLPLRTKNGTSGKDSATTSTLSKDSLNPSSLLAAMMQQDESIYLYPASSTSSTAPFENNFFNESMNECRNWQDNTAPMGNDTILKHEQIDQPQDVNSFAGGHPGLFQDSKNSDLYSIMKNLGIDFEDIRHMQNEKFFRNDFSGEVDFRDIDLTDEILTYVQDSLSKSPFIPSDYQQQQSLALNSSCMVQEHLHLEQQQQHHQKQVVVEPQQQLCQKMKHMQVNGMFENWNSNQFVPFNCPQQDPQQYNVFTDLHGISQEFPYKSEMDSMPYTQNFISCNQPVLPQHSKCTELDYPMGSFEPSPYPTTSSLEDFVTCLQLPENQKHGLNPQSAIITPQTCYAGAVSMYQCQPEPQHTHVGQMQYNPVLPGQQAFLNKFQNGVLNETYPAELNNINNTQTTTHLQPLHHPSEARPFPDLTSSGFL
# AHR act cf = AHR activators, confirmation, cell-based, luminescence, luciferase reporter, human; shares compounds with AHR act; human cells, AHR-responsive luciferase reporter; activation, % at 9 µM; 2,300 tested, 87% active; AID 2845, 2010; in the data active = activation above about 49%;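 note: HepG2 hepatoma cells carrying a DRE-driven firefly luciferase reporter; 0% = vehicle wells and 100% = reference agonist wells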
# PXR act counter = human PXR activators, counter-screen for AHR activator project, cell-based, luciferase luminescence; shares compounds with AHR act; cell-based PXR reporter; activation, % at 11.6 µM; 2,300 tested, 88% active; AID 434939, 2010; in the data active = activation above about 11%;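 note: human hepatoma DPX-2 cells expressing full-length human PXR; 0% = DMSO and 100% = reference agonist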
# Numbers without * were called inactive; / = no result given.
SMILES,PolyA inhibitor,HIF act,p-CIP stab down,Platelet DG rel,AHR act,AHR act cf,PXR act counter
COc1ccc(C(CNC(=O)CN(C)S(=O)(=O)c2ccc(C)cc2)N2CCCC2)cc1 (stereo unspecified),/,/,/,/,0,/,/
NC1=NC(=Nc2ccc(Br)cc2)c2ccccc21,21,1,-11,-2,88*,13,15*
Cn1cc(/C=C2/SC(=O)N(c3ccccc3)C2=O)c2ccccc21,-10,2,2,3,101*,87*,17*
Cc1ccc(C)c(S(=O)(=O)NCc2ccc3c(c2)OCO3)c1,7,0,-4,0,/,/,/
NNc1nc2c(-c3ccc(Cl)cc3)nnn2c2ccccc12,-2,2,-153,4,97*,117*,16*
Cc1ccccc1-c1nsc(SCC(=O)NCc2ccc3c(c2)OCO3)n1,-16,0,-8,-13,86*,44,30*
COc1cccc2sc3cc(NCc4ccc(C)o4)ccc3c(=O)c12,/,/,/,/,96*,95*,55*
Cc1cnc(CNC(=O)CC2C(=O)NCCN2Cc2cccc(F)c2F)cn1 (stereo unspecified),18,1,-1,1,2,/,/
COc1ccc(NC(=O)c2ccc(Cl)nc2)cc1S(=O)(=O)N1CCCCC1,-6,0,3,-5,121*,85*,63*
Cc1cccc(NN=C2c3ccccc3-c3ccccc32)c1,-11,1,2,-9,88*,115*,22*
CNc1nc(-c2ccccc2)cc(C)c1S(C)(=O)=O,-23,2,1,2,8,/,/
COc1ccc(-c2sc3ccccc3c2C#Cc2cncn2C)cc1,/,/,/,/,40,/,/
Cc1cccc2c1NC(=O)/C2=C\C(=O)c1cccs1,-32,0,4,4,84*,113*,116*
Cc1ccc(SCC(=O)NC(=O)Nc2ccc3c(c2)OCCO3)c(C)c1,-5,0,-5,12,-2,/,/
CCOc1cc(/C=N/N2CCN(Cc3ccccc3)CC2)ccc1O,-7,2,-17,-2,1,/,/
CCN(CC)C(=O)c1[nH]cnc1C(=O)N[C@@H](CC(C)C)C(=O)OCc1ccccc1,-6,0,-22,1,-1,/,/
CC1(C)CC(=O)c2c(O)cc(OCC(=O)Nc3ccc(CCO)cc3)cc2O1,6,0,-10,1,-1,/,/
CC1=C(C(=O)Nc2ccc(Br)cc2)C(c2ccco2)NC(=O)N1 (stereo unspecified),18,1,3,-1,107*,35,7
COc1ccc(Nc2nc(N)nc(CSc3nnc(N)s3)n2)cc1,-11,4,16,2,112*,110*,15*
O=C1N=c2ccc(Br)cc2=C1c1sc(=S)n(NS(=O)(=O)c2ccccc2)c1O,-19,0,12,0,83*,20,23*
O=C1C(Cl)=C(Nc2ccc(O)cc2)C(=O)c2ccccc21,16,-4,-17,1,132*,112*,/
CN(C)c1cccc(C(=O)n2cc(C(=O)c3cc(F)ccc3O)cn2)c1,15,3,3,3,86*,30,20*
CCc1c(C)c2c(C)nn(-c3ccccc3)c2[nH]c1=O,-2,0,-1,-9,97*,94*,24*
Cc1ccc(-c2nc(SCC(=O)NCC3CCCO3)c(-c3ccc(Cl)cc3)[nH]2)cc1 (stereo unspecified),-17,0,-9,1,86*,73*,73*
Cn1c(O)c(N=NC(=O)CNC(=O)c2ccccc2)c2ccccc21,-12,1,-23,0,3,/,/
SMILES,PolyA inhibitor,HIF act,p-CIP stab down,Platelet DG rel,AHR act,AHR act cf,PXR act counter
O=C(O)CCCC(=O)OCc1c(-c2ccccc2)ncc2ccccc12,/,/,/,/,2,/,/
Fc1ccc(-n2nnc(-c3cccnc3Cl)n2)cc1,1,1,-12,4,79*,69*,19*
CC(C)NCC1CCc2cc(CO)c([N+](=O)[O-])cc2N1 (stereo unspecified),16,0,-5,2,-1,/,/
O=C(Nc1ccc(Cl)cn1)c1ccccc1F,-2,3,6,-4,148*,77*,21*
COc1ccc(NC(=O)c2c(Cl)nc3ccccn23)cc1,-10,1,-8,0,86*,47,10
CC1CCN(C(=O)c2cc(-c3ccco3)on2)CC1,5,1,0,-55,97*,128*,31*
C=CCn1c(NC(=O)c2ccc(C)cc2)nc2ccccc21,4,5,-2,14,99*,93*,29*
O=C(/C=C/c1ccc([N+](=O)[O-])cc1)NCc1cccnc1,1,0,-3,6,28,/,/
Cc1cc(NCCOCCO)n2ncc(-c3ccc(Cl)cc3)c2n1,-13,2,0,10,126*,142*,28*
COCc1cc(C)nc2sc(C(=O)Nc3nccs3)c(N)c12,16,0,1,-10,12,/,/
O=C(COc1ccc(F)cc1)N(Cc1cccc(Br)c1)C1CCS(=O)(=O)C1 (stereo unspecified),12,1,-2,8,7,/,/
Cc1cc(C)c2oc(-c3cccc(N)c3)nc2c1,1,4,3,-8,79*,128*,15*
O=c1cc(-c2ccc3c(c2)OCO3)oc2ccccc12,-21,2,7,0,104*,142*,79*
COc1ccc(-c2nc3cnccn3c2Nc2ccc3c(c2)OCO3)cc1,-5,1,-7,-5,105*,85*,144*
O=C(/C=C/c1ccccn1)c1cc(Cl)cc(Cl)c1O,-1,1,-21,4,83*,113*,219*
CCO[C@@H]1OC(C(=O)O)=C[C@H](c2ccc(Br)cc2)[C@H]1CCCO,0,0,0,9,-3,/,/
O=c1c2ccccc2[nH]c(=S)n1Cc1ccccc1,0,-2,-1,5,0,/,/
CCS(=O)(=O)N1CCC(C(=O)Nc2ccc(C(C)=O)cc2)CC1,-8,-1,-11,-5,-4,/,/
CCOc1ccc(Nc2nc3ccccc3n3nnnc23)cc1,15,3,-11,-1,132*,85*,16*
O=C(CN1CCCC1)Nc1ccc(Br)cc1,27,0,-2,-1,-1,/,/
COc1ccc(OC)c(NC2=NC3(CCCC3)N=C(N)N2)c1,-10,0,-4,-2,84*,61*,11*
O=C(CN1CCN(CCN2C(=O)c3cccc4cccc(c34)C2=O)CC1)c1ccc(F)cc1,0,0,6,-3,31,/,/
